Source: PubChem BioAssay AID1159580 (chemical genetic matrix, 2015)
In all, about 5,500 compounds went through this assay and about 2,000 (36%) were called active. Another 18% or so got no clear call; they are omitted. No stated cut-off is given here; in the data, active means normalized growth mostly below about 0.91 (no sharp cut-off); inconclusive means no clear call, values can overlap the other calls; inactive means mostly above about 0.92. The list shows a part of the results.

Assay: chemical genetic growth profiling, strain panel (AID 1159580);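 further: tested at 20 µM; growth read once vehicle control cultures reached saturation at 30 °C; 1 = growth at the plate median or of vehicle wells; lower values mean less growth of the strain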
Settings: S. cerevisiae deletion strains, growth OD

Measured: normalized growth

O=c1c(-c2cc(O)c(O)c(O)c2)coc2cc(O)c(O)c(O)c12
active: locus YAL021C, strain ccr4, hits give low values 0.719 | locus YAL026C, strain drs2, hits give low values 0.876 | locus YBR023C, strain chs3, hits give low values 0.904 | locus YBR229C, strain ROT2, hits give low values 0.812 | locus YBR231C, strain swc5, hits give low values 0.826 | locus YCL029C, strain bik1, hits give low values 0.751 | locus YDL035C, strain GPR1, hits give low values 0.787 | locus YDL074C, strain BRE1, hits give low values 0.698 | locus YDL101C, strain DUN1, hits give low values 0.462 | locus YDL134C, strain PPH21, hits give low values 0.777 | locus YDR069C, strain doa4, hits give low values 0.746 | locus YDR137W, strain rgp1, hits give low values 0.716 | locus YDR162C, strain NBP2, hits give low values 0.632 | locus YDR334W, strain swr1, hits give low values 0.879 | locus YDR335W, strain msn5, hits give low values 0.885 | locus YEL061C, strain CIN8, hits give low values 0.878 | locus YER015W, strain faa2, hits give low values 0.919 | locus YER111C, strain swi4, hits give low values 0.731 | locus YGL086W, strain mad1, hits give low values 0.923 | locus YGL173C, strain kem1, hits give low values 0.872 | locus YGL248W, strain PDE1, hits give low values 0.851 | locus YGL253W, strain hxk2, hits give low values 0.878 | locus YGR078C, strain PAC10, hits give low values 0.817 | locus YGR229C, strain SMI1, hits give low values 0.328 | locus YHR027C, strain rpn1, hits give low values 0.893 | locus YHR079C, strain IRE1 (second series), hits give low values 0.922 | locus YHR129C, strain ARP1, hits give low values 0.869 | locus YHR142W, strain chs7, hits give low values 0.808 | locus YIL066C, strain RNR3, hits give low values 0.774 | locus YJL095W, strain BCK1, hits give low values 0.331 | locus YJL187C, strain SWE1 (second series), hits give low values 0.282
inactive: locus YAL030W, strain snc1, hits give low values 0.999 | locus YBL061C, strain skt5, hits give low values 0.94 | locus YBR009C, strain hhf1, hits give low values 0.975 | locus YBR021W, strain FUR4, hits give low values 1.03 | locus YBR171W, strain sec66, hits give low values 0.991 | locus YBR279W, strain paf1, hits give low values 0.97 | locus YCL011C, strain gbp2, hits give low values 0.979 | locus YCL016C, strain dcc1, hits give low values 0.99 | locus YCL061C, strain MRC1, hits give low values 0.97 | locus YCL069W, strain vba3, hits give low values 0.996 | locus YCR088W, strain abp1, hits give low values 1.03 | locus YDL005C, strain med2, hits give low values 1.02 | locus YDL040C, strain nat1, hits give low values 1.02 | locus YDL185W, strain tfp1, hits give low values 0.944 | locus YDL192W, strain arf1, hits give low values 0.927 | locus YDR001C, strain nth1, hits give low values 1.01 | locus YDR101C, strain arx1, hits give low values 0.918 | locus YDR159W, strain sac3, hits give low values 0.981 | locus YDR195W, strain ref2 0.993 | locus YDR297W, strain sur2, hits give low values 0.987 | locus YDR318W, strain mcm21, hits give low values 0.986 | locus YDR388W, hits give low values 0.983 | locus YDR392W, strain spt3, hits give low values 0.899 | locus YDR502C, strain sam2, hits give low values 0.931 | locus YEL003W, strain gim4, hits give low values 0.958 | locus YEL037C, strain rad23, hits give low values 0.937 | locus YEL061C, strain CIN8 (second series), hits give low values 1 | locus YER016W, strain bim1, hits give low values 1 | locus YER110C, hits give low values 1 | locus YER155C, strain BEM2 (second series), hits give low values 0.935 | locus YER155C, strain BEM2, hits give low values 0.991 | locus YER167W, strain BCK2, hits give low values 0.972 | locus YFR010W, strain ubp6, hits give low values 0.915 | locus YGL078C, strain dbp3, hits give low values 0.991 | locus YGL167C, strain pmr1, hits give low values 1 | locus YGL227W, strain vid30, hits give low values 1.05 | locus YGL240W, strain doc1, hits give low values 1.04 | locus YGR135W, strain pre9, hits give low values 0.917 | locus YGR252W, strain gcn5, hits give low values 0.853 | locus YHR013C, strain ard1, hits give low values 0.88 | locus YHR030C, strain SLT2, hits give low values 0.952 | locus YHR094C, strain hxt1, hits give low values 1.01 | locus YHR200W, strain rpn10, hits give low values 0.957 | locus YIL073C, strain SPO22, hits give low values 0.686 | locus YIL125W, strain kgd1, hits give low values 1 | locus YIR030C, strain dcg1, hits give low values 1 | locus YJL092W, strain hpr5, hits give low values 1.01 | locus YJL095W, strain BCK1 (second series), hits give low values 0.986 | locus YJL115W, strain asf1, hits give low values 1.01 | locus YJL129C, strain trk1, hits give low values 1.03 | locus YJL134W, strain LCB3, hits give low values 0.943 | locus YJL154C, strain vps35, hits give low values 1.01 | locus YJL164C, strain tpk1, hits give low values 0.949 | locus YJL166W, strain qcr8, hits give low values 0.921 | locus YJL168C, strain set2, hits give low values 0.982
